Test [1] is described as follows: signal quenchers or enhancers, Cy5 substrate/SSB – biochemical, NIH Clinical Collection, E. coli SSB, artefact control for HCV NS3 helicase inhibitor project (AID 743268). Conditions: Cy5-oligo bound E. coli SSB, fluorescence interference.
The test system of test [2] is Hepatitis C virus NS3 helicase. Briefly: blockers of NS3h binding to DNA – biochemical, fluorescence polarization, NIH Clinical Collection, primary screen (AID 743270). Conditions: NS3 helicase binding to Cy5-dT15 DNA, stronger effect = higher value, concentration not given here. (In fluorescence polarisation assays a small probe gives low polarisation when free and higher when bound to something large.)

Test [3] addresses Single-stranded DNA-binding protein (Escherichia coli (strain K12)) (UniProt P0AGE0). Nature of the test: SSB-ssDNA binding inhibitors – biochemical, fluorescence polarization, NIH Clinical Collection, counter-screen for HCV NS3 helicase inhibitor project (AID 743271; in the data active = inhibition above about 28%). Conditions: E. coli SSB-DNA binding, stronger effect = higher value, concentration not given here.
The nature of test [4]: compounds distorting NS3 helicase fluorescence signal – biochemical, NIH Clinical Collection, artefact control for HCV NS3 helicase inhibitor project (AID 743272).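 Note: HCV NS3 helicase with a Cy5 labelled single stranded DNA probe.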 Conditions: fluorescence interference counterscreen, HCV NS3 helicase assay; stronger effect = lower value.
A short description of test [5]: Wnt pathway potentiators raising nuclear beta-catenin – imaging, WNT3A-conditioned medium, mouse C2C12, NPC library, primary screen (AID 1117326; in the data active = nuclear beta-catenin stimulation mostly above about 4.2%, no sharp cut-off; inactive = mostly below about 10%). Conditions: stronger effect = higher value.
A short description of test [6]: stimulators of insulin release from INS-1E, primary screen, cell-based, 5 mM glucose, NPC library (AID 1117329;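 active = compound raises insulin release from rat beta cells at 5 mM glucose, no numeric limit stated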). Conditions: rat INS-1E insulin secretion, at 10 µM, stronger effect = higher value.
Test [7] in a line: growth inhibition of GSK3B-pretreated HCT116 cells – cell-based, CellTiter-Glo, 0.2 to 20 µM (AID 1117336;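 active = compounds lowering colon cancer cell viability after pretreatment blocking the GSK3B kinase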). Conditions: HCT116 viability after GSK3B inhibitor, at 20 µM, stronger effect = higher value. On the technique in general: ATP-based viability assays read luminescence as a measure of living cells.
Test [8] in a line: inhibition of endothelial tube formation, primary screen, imaging, VEGF stimulated, CD31 staining, tube area, NPC library (AID 1117340;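 active = compound that reduces growth-factor-driven endothelial tube area in a mixed cell culture, no cutoff stated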). Conditions: VEGF-stimulated ADSC/ECFC co-culture, at 10 µM, stronger effect = higher value.
The nature of test [9]: GLP1 release stimulators, primary, NCI-H716, NPC library (AID 1117341;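 active = compound raises GLP1 secretion from the human gut endocrine cells, with no numeric limit stated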). Conditions: NCI-H716 cells, at 10 µM, stronger effect = higher value.
Test [10] is described as follows: HCT116 colon cancer cell growth inhibition, primary screen, CellTiter-Glo luminescence, NPC library (AID 1117342;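 active = compounds that lower survival of HCT116 colon cancer cells in the luminescence readout, no numeric limit stated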). Conditions: at 20 µM (top of the series).
Test [11] is described as follows: reduced SW480 viability measured with CellTiter-Glo, NPC library, primary (AID 1117343;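 active = compounds that lower viability of the colon cancer cells in the luminescence readout, with no numeric limit stated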). Conditions: CellTiter-Glo luminescence; at 20 µM (top of the series).
The nature of test [12]: NPC library primary testing for decreased DLD-1 cell viability via CellTiter-Glo (AID 1117346;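 active = compounds that lower survival of DLD-1 colon cancer cells in the luminescence readout, no cutoff given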). Conditions: DLD-1 viability, CellTiter-Glo luminescence; at 20 µM (top of the series).
In test [13] the target is 6-phosphogluconate dehydrogenase, decarboxylating (Homo sapiens) (UniProt P52209). Briefly: inhibition of human phosphogluconate dehydrogenase – biochemical, recombinant enzyme, NADPH absorbance, primary screen (AID 1159550;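 active = at least 20% inhibition of 6-phosphogluconate dehydrogenase activity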). Conditions: recombinant 6PGD, NADPH absorbance 341 nm; at 10 µM; stronger effect = higher value.
The nature of test [14]: MELAS cybrid and Rieske KO viability enhancers – cell-based, MELAS cybrids, Rieske KO mouse fibroblasts, CellTiter-Glo, primary screen (AID 1508586;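 active = mean z-score across replicates of 1.96 or higher in either the MELAS or the Rieske mutant cell line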;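 note: z relative to plate mean and SD of compound and empty wells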). Conditions: low glucose.
For test [15], the target named is NAD(+) hydrolase SARM1 (Homo sapiens) (UniProt Q6SZW1). Nature of the test: blocking NAD cleavage by SARM1 SAM-TIR – cell lysate, NAD-Glo luminescence (AID 1508614;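 active = compound whose remaining NAD level is above about 45 nM, limit read from the data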;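 note: higher remaining NAD means stronger inhibition of SARM1 NADase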). Conditions: SAM-TIR HEK293T lysate NADase, at 1 µM, stronger effect = higher value.
The target of test [16] is Mitogen-activated protein kinase 7 (Homo sapiens) (UniProt Q13164). Briefly: Gal4-ERK5 driven luciferase induction – cell-based, HTS, primary screen (AID 1508626;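 active = luciferase signal above three times the same-plate solvent-only control wells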;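 note: luciferase driven by Gal4-ERK5 fusion binding five Gal4 sites before minimal TATA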). Conditions: HeLa Gal4-ERK5 transactivation, 18 h, at 5 µM, stronger effect = higher value.
Test [17] deals with F380Y. Nature of the test: BK channel mutant inhibitors and activators – cell-based, U2OS BacMam, thallium flux, beta subunits, selectivity assay, profiling panel (AID 1259406;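 active = thallium flux through the channel raised or lowered by more than 3 SD from vehicle-only wells, actives on both sides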;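 note: initial slope of Thallos dye fluorescence rise after thallium is added; log ratio against the mean of 0.3% DMSO vehicle wells on the same plate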). Conditions: U2OS BacMam BK variants, at 30 µM.
Test [18] can be described thus: P. berghei load reduction in hepatocytes – cell-based, HepG2, luciferase luminescence, HepG2 viability, primary screen (AID 624349; in the data active = parasite load remaining mostly below about 12%, no sharp cut-off; inactive = mostly above about 10%;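 note: 100% = mean of DMSO negative control wells on the same plate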). Conditions: P. berghei liver stage in HepG2, luciferase luminescence, concentration not given here; parasite load remaining: stronger effect = lower value; viability: measured here: HepG2 viability without parasites.
Test [19] can be described thus: viability loss with induced miR-34 in A549 – imaging, A549 dox-inducible miR-34, nuclei and caspase counts, primary screen (AID 1347080;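 active = compounds whose cell count with miR-34 switched on is under 0.7 times the count with it off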). Conditions: A549 miR-34 inducible, Hoechst nuclei count, 48 h.
Where [20] appears, read: MELAS cybrid survival, CellTiter-Glo 48 h, stronger effect = higher value.
[21] abbreviates: Rieske KO mouse fibroblast survival, CellTiter-Glo 72 h.
The mark [22] stands for this setting: stronger effect = lower value, cell number ratio, induced over uninduced.
Where [23] appears, read: measured here: relative caspase fold change +Dox/-Dox.
[24] abbreviates: measured here: total cells with miR-34 induction, stronger effect = lower value.
Setting [25] is: measured here: total cells without miR-34 induction.

The values below come from PubChem BioAssay.

SMILES strings stand for the structures. “And” between values parts separate entries of the source, which are not always exact repeats. Equal entries are not always repeated. The source holds several records for some structures; these can differ, active in one and inactive in another. The source made the active and inactive calls. Unless noted, the rule behind the calls is not given here.

Chain of 6-phosphogluconate dehydrogenase, decarboxylating (Homo sapiens) (P52209 whole entry, looked up): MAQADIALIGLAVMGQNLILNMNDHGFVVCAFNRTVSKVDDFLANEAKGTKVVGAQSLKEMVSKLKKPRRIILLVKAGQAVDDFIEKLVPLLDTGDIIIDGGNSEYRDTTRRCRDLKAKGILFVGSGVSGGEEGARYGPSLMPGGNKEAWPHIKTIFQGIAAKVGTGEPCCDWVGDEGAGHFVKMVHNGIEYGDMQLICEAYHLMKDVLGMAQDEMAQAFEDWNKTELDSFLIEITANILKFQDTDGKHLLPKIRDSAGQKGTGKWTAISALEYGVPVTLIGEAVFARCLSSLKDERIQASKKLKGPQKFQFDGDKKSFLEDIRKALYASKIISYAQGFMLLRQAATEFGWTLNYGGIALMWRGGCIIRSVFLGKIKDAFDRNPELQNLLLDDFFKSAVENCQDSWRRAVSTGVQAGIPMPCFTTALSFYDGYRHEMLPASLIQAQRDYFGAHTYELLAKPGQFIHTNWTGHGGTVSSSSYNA
Chain of Mitogen-activated protein kinase 7 (Homo sapiens) (Q13164 whole entry, looked up, the tested form may be a part): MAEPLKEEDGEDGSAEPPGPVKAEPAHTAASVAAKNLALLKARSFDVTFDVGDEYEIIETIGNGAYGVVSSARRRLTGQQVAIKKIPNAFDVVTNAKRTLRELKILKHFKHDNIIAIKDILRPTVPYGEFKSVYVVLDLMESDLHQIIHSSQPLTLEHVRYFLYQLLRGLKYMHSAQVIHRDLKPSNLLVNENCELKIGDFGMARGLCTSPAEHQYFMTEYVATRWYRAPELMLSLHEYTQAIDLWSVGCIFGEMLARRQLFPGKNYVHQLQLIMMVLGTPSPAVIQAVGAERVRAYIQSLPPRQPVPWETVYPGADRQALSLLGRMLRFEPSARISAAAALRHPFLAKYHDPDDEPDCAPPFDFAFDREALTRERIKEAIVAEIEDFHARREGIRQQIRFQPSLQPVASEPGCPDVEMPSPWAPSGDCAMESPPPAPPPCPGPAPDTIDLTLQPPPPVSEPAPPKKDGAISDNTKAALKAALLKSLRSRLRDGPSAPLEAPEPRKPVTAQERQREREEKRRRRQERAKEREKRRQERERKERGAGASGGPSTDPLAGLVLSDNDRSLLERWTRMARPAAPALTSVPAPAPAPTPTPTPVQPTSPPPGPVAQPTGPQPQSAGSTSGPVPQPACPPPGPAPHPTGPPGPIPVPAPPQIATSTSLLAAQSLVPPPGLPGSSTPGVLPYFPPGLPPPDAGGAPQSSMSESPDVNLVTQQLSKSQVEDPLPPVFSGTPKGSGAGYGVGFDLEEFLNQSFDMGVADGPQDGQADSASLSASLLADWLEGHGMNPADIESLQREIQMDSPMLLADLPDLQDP
Chain of NAD(+) hydrolase SARM1 (Homo sapiens) (Q6SZW1 whole entry, looked up, the tested form may be a part): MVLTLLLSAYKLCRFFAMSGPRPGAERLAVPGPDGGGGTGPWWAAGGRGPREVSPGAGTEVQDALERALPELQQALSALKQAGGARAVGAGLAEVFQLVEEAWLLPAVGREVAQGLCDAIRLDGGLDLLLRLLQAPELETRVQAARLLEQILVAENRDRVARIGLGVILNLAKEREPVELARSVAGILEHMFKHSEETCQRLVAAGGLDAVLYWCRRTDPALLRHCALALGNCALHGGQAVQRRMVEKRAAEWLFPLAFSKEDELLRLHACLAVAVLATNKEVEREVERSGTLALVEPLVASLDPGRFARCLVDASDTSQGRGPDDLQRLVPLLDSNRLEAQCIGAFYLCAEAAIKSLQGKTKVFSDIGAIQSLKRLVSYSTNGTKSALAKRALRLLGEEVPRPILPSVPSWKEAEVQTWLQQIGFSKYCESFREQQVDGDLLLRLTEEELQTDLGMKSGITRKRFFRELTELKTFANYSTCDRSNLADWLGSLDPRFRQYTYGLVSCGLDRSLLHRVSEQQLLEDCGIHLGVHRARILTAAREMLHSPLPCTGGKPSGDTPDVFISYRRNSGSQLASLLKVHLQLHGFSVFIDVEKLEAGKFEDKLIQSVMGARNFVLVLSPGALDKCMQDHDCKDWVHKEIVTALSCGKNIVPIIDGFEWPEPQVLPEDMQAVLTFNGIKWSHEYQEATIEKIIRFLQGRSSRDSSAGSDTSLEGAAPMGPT

Broadly, the inhibition is the drop in the measured response relative to a control, in per cent. For the compound `C[C@]12CCC(=O)C=C1CC[C@@H]1[C@@H]2[C@@H](O)C[C@@]2(C)[C@H]1CC[C@]2(O)C(=O)CO`, the fluorescence ratio in [1] was 0.95 (inactive); in [4] it was 0.93 (inactive). For the same compound, the inhibition in [2] was 0.45% (inactive); in [3], 5.62% (inactive); in test [13], -14.6% (inactive). In addition, the nuclear beta-catenin stimulation in [5] (at 10 µM) is -0.3% (inactive); in [5] (stimulation, at 2 µM), 0.1%. Moreover, the insulin secretion stimulation in test [6] is 1.1% (inactive). The viability decrease in test [7] is -18.7% (inactive). Also, the tube area decrease in test [8] was 9.1% (inactive). For the same compound, the GLP1 secretion stimulation in test [9] was 1.8% (inactive). The inhibition of viability in test [10] is -13.9% (inactive). In addition, the viability decrease (inhibition) in test [11] was 14.7% (inactive); in test [12], -6.7% (inactive). Moreover, the z-score was -0.02 (inactive) and 0.332 (inactive) in [14] (setting [20]); -0.00651 and 1.17 in [14] (setting [21]). The remaining NAD in [15] was 10 nM (inactive). The luciferase signal in test [16] is 124 AU (inactive). The log fold change Tl+ flux in test [17] was 0.0399 (inactive).
By viability is commonly meant a per cent measure of how many cells are alive, often set against a control. For the compound `CCCCCCCCCCC[C@@H](C[C@@H]1OC(=O)[C@H]1CCCCCC)OC(=O)[C@H](CC(C)C)NC=O`, the parasite load remaining in test [18] was 74.9% (inactive). The same compound yielded a viability in [18] of 74.1%. Besides, the values for the fluorescence ratio in test [1] and in test [4] were 1.04 (inactive) and 0.95 (inactive), respectively. Further, the inhibition was -7.52% (inactive) in test [2], -0.1% (inactive) in test [3] and -8.26% (inactive) in test [13]. Further, the nuclear beta-catenin stimulation in test [5] (at 10 µM) is 2.8% (inactive); in test [5] (stimulation, at 2 µM) it was 4.5%. Also, the insulin secretion stimulation in test [6] is -1.7% (inactive). Further, the viability decrease in [7] is 42.4% (inactive). Further, the tube area decrease in [8] was 102% (active). The GLP1 secretion stimulation in test [9] is 0.9% (inactive). The inhibition of viability in [10] is 32.5% (inactive). In addition, the viability decrease (inhibition) in test [11] was 107% (active); in [12], 79.1% (active). For the same compound, the values for the fold change in [19] (setting [22]) and in test [19] (setting [23]) were 0.867 (inactive) and 2.26, respectively. Moreover, the cell count turned out to be 7850 in [19] (setting [24]) and 9060 in test [19] (setting [25]). The remaining NAD in test [15] is 10 nM (inactive). Also, in [16], the luciferase signal was 48 AU (inactive). For the same compound, in [17], the log fold change Tl+ flux was 0.0597 (inactive).
Take `CC(C)Oc1ccc2c(=O)c(-c3ccccc3)coc2c1`: in [18], the parasite load remaining was 170% (inactive). The same compound registered a viability in [18] of 63.7%. Moreover, the fluorescence ratio in test [1] is 1.05 (inactive); in test [4] it was 1.04 (inactive). Also, the inhibition in test [2] is 3.56% (inactive); in [3], 5.29% (inactive); in [13], 8.55% (inactive). Besides, the nuclear beta-catenin stimulation in test [5] (at 10 µM) is 1.8% (inactive) and 1% (inactive); in [5] (stimulation, at 2 µM) it was -1.4% and 0.1%. Further, the insulin secretion stimulation in test [6] was 1.75% (inactive) and -0.3% (inactive). For the same compound, the viability decrease in test [7] was 45.8% (inactive) and -14.2% (inactive). Further, the tube area decrease in test [8] is -10.2% (inactive) and -25.5% (inactive). Further, in [9], the GLP1 secretion stimulation was -2.3% (inactive) and -2.1% (inactive). For the same compound, in [10], the inhibition of viability is 75.7% (active) and 54.6% (active). Besides, the viability decrease (inhibition) in test [11] is 58.3% (active) and 71% (active); in test [12] it was 38.2% (inactive) and 30.5% (inactive). The fold change in test [19] (setting [22]) is 0.928 (inactive) and 0.917 (inactive); in [19] (setting [23]) it was 1.09 and 1.31. In addition, the cell count was 8700 and 8850 in [19] (setting [24]); 9370 and 9660 in [19] (setting [25]). Further, the z-score in [14] (setting [20]) was -0.279 (inactive) and 1.99 (active); in test [14] (setting [21]) it was 0.976 and 0.611. Moreover, the remaining NAD in test [15] was 10 nM (inactive). Also, in [16], the luciferase signal was 56 AU (inactive). Also, in test [17], the log fold change Tl+ flux is -0.0497 (inactive).
